Activity calls are given as the source filed them. Calls come from the whole dose curve; as a rule, active = well fitted activation curve with a large enough effect; inconclusive = small, poorly fitted or top-dose-only effect; inactive = flat fitted curve, though single readings scatter.
Assay: Cellular Toxicity (caspase-3) HepG2 (AID 654);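 note: cells exposed to compound for 16 hours before reading; 0% = DMSO alone and 100% = caspase signal from 100 µM tamoxifen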
Details: HepG2 caspase-3 activation, luminescence; series mostly up to 92.2 µM; caspase-3 activation: at the top concentration
Excerpt: NIH Chemical Genomics Center [NCGC]
NIH Molecular Libraries Screening Centers Network [MLSCN]
National Institutes of Environmental Health Sciences [NIEHS]
National Toxicology Program [NTP]
We have developed a 1536-well cell-based assay for quantitative high throughput screening (qHTS) against a number of cell lines to determine in vitro caspase 3/7 of small molecules. This particular assay uses the HepG2 cell line which is derived from human hepatocellular carcinoma.
NCGC Assay Protocol Summary:
The Caspase-Glo 3/7 assay (Promega) is a homogeneous method to measure caspase-3 and caspase-7 activities in cultured cells. The quantitation of caspase 3/7 activity is based on the cleavage of a peptide-aminoluciferin substrate. After caspase cleaves the substrate the free aminoluciferin is liberated and serves as the substrate of luciferase, which generates the light. The luminescent signal is proportional to amount of caspase 3/7 activity present.
Using the Caspase-Glo 3/7 assay, the amount of caspase 3/7 activity was measured in the HepG2 cell line with complete culture medium following compound treatment for 16 hours. The assay was performed in opaque white 1536-well plates. In the screen, tamoxifen and doxorubicin were used as positive controls. Library compounds were measured for their ability to cause the activation of caspase 3/7 in the cell line, as reflected by an increase in luminescence signal, in a concentration-dependent manner. Data were normalized to the controls for basal activity (DMSO only) and 100% stimulation (100 uM tamoxifen). AC50 values were determined from concentration-response data modeled with the standard Hill equation.
qHTS protocol for caspase 3/7 assay in HepG2 cells
[Step] [Parameter] [Value] [Description]
1. Reagent; 5 uL; 1500 HepG2 cells/well
2. Time; 5 hr; 37 °C incubation
4. Controls; 23 nL; Tamoxifen 0.23 uM to 100 uM & Doxorubicin 7.0 pM to 100 uM
5. Time; 16 hr; 37 °C incubation
6. Reagent; 5 uL; Caspase-Glo 3/7 reagent
7. Time; 20 min; Room Temperature
8. Detection; Luminescence; Viewlux plate reader
Keywords: caspase 3/7, apoptosis, HepG2 cell line, luminescence, NTPHTS, NTPHTS_NCGC, NIEHS, EPA, DSSTox, MLSMR, MLSCN, NIH Roadmap, qHTS, NCGC

SMILES | caspase-3 activation
Cc1ccc(C#N)cc1 | 0.223% (inactive)
Cc1ccc(C)cc1 | -1.2% (inactive)
CC(=O)OC(C)C | 0.975% (inactive)
CCCCCCCCC | 0.71% (inactive)
Cc1ccc(Br)cc1 | 0.337% (inactive)
CCCCCCO | 1.05% (inactive)
O=C(O)c1ccc(Cl)cc1Cl | 0.645% (inactive)
Nc1cccc(N)c1 | 1.71% (inactive)
O=C(Cl)c1cccc([N+](=O)[O-])c1 | -0.15% (inactive)
CCCCC=O | -0.851% (inactive)
CC(C)=CCC/C(C)=C/C=O | 0.074% (inactive)
COC(=O)CCC(=O)OC | -0.438% (inactive)
NC=O | -0.702% (inactive)
Clc1cc(Cl)cc(Cl)c1 | 0.928% (inactive)
Cc1ccc(C(C)(C)C)cc1 | 0.582% (inactive)
Cc1c(N)cccc1[N+](=O)[O-] | 0.416% (inactive)
COc1ccc(N)c(OC)c1 | 0.826% (inactive)
C=CCn1c(=O)n(CC=C)c(=O)n(CC=C)c1=O | -0.182% (inactive)
CC(C)=CCl | -0.879% (inactive)
FB(F)F | -0.281% (inactive)

SMILES | caspase-3 activation
CC(=O)OCCC(C)C | 0.0744% (inactive)
N#CC1(O)CCCCC1 | -0.264% (inactive)
ClCCl | 0.285% (inactive)
BrC(Br)C(Br)Br | 0.527% (inactive)
Nc1c(Cl)cc(Cl)cc1Cl | -0.138% (inactive)
CCN(C(=O)N(CC)c1ccccc1)c1ccccc1 | 0.475% (inactive)
O=C1OC(=O)c2c(Cl)c(Cl)c(Cl)c(Cl)c21 | 0.835% (inactive)
Cc1ccc2cccnc2c1 | -0.334% (inactive)
OC1CCCC1 | -0.19% (inactive)
Cc1ccc(S(=O)(=O)NC2CCCCC2)cc1 | -0.299% (inactive)
Nc1ccc(Cl)cc1[N+](=O)[O-] | -0.263% (inactive)
CCC1CO1 (stereo not given) | 1.23% (inactive)
CCCCCNCCCCC | -0.552% (inactive)
Cc1ccc(C)c([N+](=O)[O-])c1 | 0.87% (inactive)
Oc1cccc(Nc2ccccc2)c1 | -0.0378% (inactive)
O=C1OC(=O)c2cc([N+](=O)[O-])ccc21 | -0.719% (inactive)
CC(N)CN (stereo not given) | 1.32% (inactive)
Cc1cc(C)cc([N+](=O)[O-])c1 | -0.325% (inactive)
CSCCC=O | 0.28% (inactive)
COc1ccccc1[N+](=O)[O-] | -0.438% (inactive)
